# Measured values as given in PubChem BioAssay (Tox21).
# Values joined by “and” are separate entries in the source; they are usually repeats but may differ in a detail not shown here. Equal entries are not always repeated. A number with no mark means an inactive call. Records with an inconclusive call do not appear. Where a call stands in place of a potency, no number is given. Active and inactive are the calls of the source. Unless noted, calls come from the whole dose curve; as a rule, active = well fitted curve in the direction sought with a large enough effect in the repeat runs; inconclusive = weak or mixed curves; inactive = no such curve, though single readings can be large; an effect the other way counts as inactive or inconclusive.
# What was measured:
# [1] = qHTS assay to test for compound auto fluorescence at 535 nm (green) in HEK293 cells (AID 720680)
# [2] = qHTS assay to test for compound auto fluorescence at 460 nm (blue) in HEK293 cell free culture (AID 720681)
# Summary of the method: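 Test compounds were pinned into cell-free culture medium (DMEM with 10% FBS) and fluorescence was read directly at Ex/Em 405/460 nm. Signals were expressed as fluorescence equivalents of triamterene, with DMSO vehicle as control.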
# [3] = qHTS assay to test for compound auto fluorescence at 535 nm (green) in HEK293 cell free culture (AID 720682)
# Summary of the method: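 Each library compound, or DMSO control, is added by pintool to medium alone, comprising DMEM and 10% FBS. Emission at 535 nm following 485 nm excitation is quantified against fluorescein.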
# [4] = qHTS assay to test for compound auto fluorescence at 590 nm (red) in HEK293 cell free culture (AID 720683)
# Summary of the method: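 Tox21 10K library compounds were pinned into cell-free DMEM with 10% FBS and fluorescence was read at excitation 540 nm. Activity is expressed as Rose Bengal sodium equivalency.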
# [5] = qHTS assay to test for compound auto fluorescence at 590 nm (red) in HepG2 cell free culture (AID 720684)
# Summary of the method: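 Readout: intrinsic compound fluorescence at 590 nm emission after 540 nm excitation, scaled to Rose Bengal sodium. Matrix was cell-free MEM with 10% FBS; DMSO vehicle wells served as control.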
# [6] = qHTS assay to test for compound auto fluorescence at 460 nm (blue) in HepG2 cell free culture (AID 720685)
# Summary of the method: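 Cell-free plates of MEM plus 10% FBS received 23 nL compound or DMSO vehicle; blue-channel (405/460 nm) intensity scored against triamterene as reference fluorophore.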
# [7] = qHTS assay to test for compound auto fluorescence at 535 nm (green) in HepG2 cell free culture (AID 720686)
# [8] = qHTS assay to test for compound auto fluorescence at 460 nm (blue) in HepG2 cells (AID 720687)
# Summary of the method: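 Cells (2,000/well in MEM with 10% FBS) attached overnight at 37 C, then were exposed to compound or DMSO for 1 hr at 37 C, 5% CO2. Fluorescence read at Ex/Em 405/460 nm, expressed as triamterene-equivalent signal.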
# [9] = molecular target: Glucocorticoid receptor (Homo sapiens) (UniProt P04150); assay: qHTS assay to identify small molecule agonists of the glucocorticoid receptor (GR) signaling pathway (AID 720691; active = well fitted activation curve with a large enough effect in the signal ratio in the repeat runs, not every such curve was filed as active; the % refers to the signal ratio; note: potency is the fitted concentration of half-maximal effect)
# Sequence of Glucocorticoid receptor (Homo sapiens) (P04150 whole entry, looked up): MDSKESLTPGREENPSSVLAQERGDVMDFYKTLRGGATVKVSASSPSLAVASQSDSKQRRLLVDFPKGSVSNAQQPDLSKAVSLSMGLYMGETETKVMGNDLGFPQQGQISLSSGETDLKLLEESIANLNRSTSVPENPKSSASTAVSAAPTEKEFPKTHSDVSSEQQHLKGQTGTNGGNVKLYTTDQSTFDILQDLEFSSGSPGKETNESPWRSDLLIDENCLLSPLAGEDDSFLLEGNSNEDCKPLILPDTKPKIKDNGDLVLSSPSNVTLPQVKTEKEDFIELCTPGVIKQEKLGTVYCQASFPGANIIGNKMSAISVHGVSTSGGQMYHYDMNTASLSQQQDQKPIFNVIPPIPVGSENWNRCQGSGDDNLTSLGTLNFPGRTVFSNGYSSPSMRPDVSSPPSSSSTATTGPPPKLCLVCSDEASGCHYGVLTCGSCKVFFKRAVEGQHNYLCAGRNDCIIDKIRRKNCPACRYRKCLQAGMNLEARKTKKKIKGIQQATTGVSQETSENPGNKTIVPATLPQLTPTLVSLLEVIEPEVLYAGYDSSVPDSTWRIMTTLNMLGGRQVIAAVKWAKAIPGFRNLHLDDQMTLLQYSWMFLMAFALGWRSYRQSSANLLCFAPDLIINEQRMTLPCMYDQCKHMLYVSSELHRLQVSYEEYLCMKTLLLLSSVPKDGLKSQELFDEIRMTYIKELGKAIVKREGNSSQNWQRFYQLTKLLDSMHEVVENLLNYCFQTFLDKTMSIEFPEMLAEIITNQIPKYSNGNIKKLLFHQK
# Summary of the method: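 Compounds in DMSO, alongside positive controls, were added to GR-bla HeLa reporter cells and incubated 18 h at 37 C; GRE-driven beta-lactamase was detected by fluorescence after 2 h with FRET substrate at room temperature.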
# [10] = molecular target: Glucocorticoid receptor (Homo sapiens) (UniProt P04150); assay: qHTS assay to identify small molecule antagonists of the glucocorticoid receptor (GR) signaling pathway (AID 720692; active = well fitted inhibition curve with a large enough effect in the signal ratio in the repeat runs, not every such curve was filed as active; the % refers to the signal ratio; note: potency is the fitted concentration of half-maximal effect)
# Summary of the method: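 In a 1536-well cell format, compounds were added 4 h after seeding GR-bla HeLa cells, together with dexamethasone at 5 nM final; reporter activity was measured by FRET-substrate fluorescence following 18 h at 37 C.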
# [11] = qHTS assay to identify small molecule antagonists of the glucocorticoid receptor (GR) signaling pathway - cell viability counter screen (AID 720693); note: nearly all actives have a fitted effect of over 55% in size
# [12] = qHTS assay for identifying genotoxic compounds that show differential cytotoxicity against isogenic chicken DT40 cell lines with known DNA damage response pathways - wild type cell line (AID 743012); note: nearly all actives have a fitted effect of over 60% in size; note: potency is the fitted concentration of half-maximal effect
# Summary of the method: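 Viability of DNA repair-proficient chicken DT40 cells was assessed by CellTiter-Glo luminescence following 40 h compound exposure at 37 C/5% CO2.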
# [13] = qHTS assay for identifying genotoxic compounds that show differential cytotoxicity against isogenic chicken DT40 cell lines with known DNA damage response pathways - Rev3 mutant cell line (AID 743014); note: nearly all actives have a fitted effect of over 55% in size; note: potency is the fitted concentration of half-maximal effect
# [14] = qHTS assay for identifying genotoxic compounds that show differential cytotoxicity against isogenic chicken DT40 cell lines with known DNA damage response pathways - Rad54/Ku70 mutant cell line (AID 743015); note: nearly all actives have a fitted effect of over 60% in size; note: potency is the fitted concentration of half-maximal effect
# [15] = qHTS assay to identify small molecule antagonists of the androgen receptor (AR) signaling pathway - cell viability counter screen (AID 743033; note: nearly all actives have a fitted effect of over 45% in size)
# [16] = qHTS assay to identify small molecule antagonists of the androgen receptor (AR) signaling pathway using the MDA cell line - cell viability counter screen (AID 743041; note: nearly all actives have a fitted effect of over 45% in size)
# Summary of the method: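 qHTS viability read-out; MDA-kb2 AR-luc; R1881-stimulated; 16 h exposure at 37C, 0% CO2; CellTiter-Fluor, 30 min; fluorescence intensity.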
# [17] = qHTS assay to identify small molecule antagonists of the thyroid receptor (TR) signaling pathway - cell viability counter screen (AID 743064); note: nearly all actives have a fitted effect of over 50% in size; note: potency is the fitted concentration of half-maximal effect
# Summary of the method: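 CellTiter-Fluor readout, 30 min at 37 °C/5% CO2, following 23.5 h incubation of GH3.TRE-Luc cells with test compound and 1 nM T3 (final).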
# [18] = molecular target: Androgen receptor (Homo sapiens) (UniProt P10275); assay: qHTS assay to identify small molecule agonists of the androgen receptor (AR) signaling pathway using the MDA cell line (AID 743040; note: nearly all actives have a fitted effect of over 20% in size)
# Sequence of Androgen receptor (Homo sapiens) (P10275 whole entry, looked up): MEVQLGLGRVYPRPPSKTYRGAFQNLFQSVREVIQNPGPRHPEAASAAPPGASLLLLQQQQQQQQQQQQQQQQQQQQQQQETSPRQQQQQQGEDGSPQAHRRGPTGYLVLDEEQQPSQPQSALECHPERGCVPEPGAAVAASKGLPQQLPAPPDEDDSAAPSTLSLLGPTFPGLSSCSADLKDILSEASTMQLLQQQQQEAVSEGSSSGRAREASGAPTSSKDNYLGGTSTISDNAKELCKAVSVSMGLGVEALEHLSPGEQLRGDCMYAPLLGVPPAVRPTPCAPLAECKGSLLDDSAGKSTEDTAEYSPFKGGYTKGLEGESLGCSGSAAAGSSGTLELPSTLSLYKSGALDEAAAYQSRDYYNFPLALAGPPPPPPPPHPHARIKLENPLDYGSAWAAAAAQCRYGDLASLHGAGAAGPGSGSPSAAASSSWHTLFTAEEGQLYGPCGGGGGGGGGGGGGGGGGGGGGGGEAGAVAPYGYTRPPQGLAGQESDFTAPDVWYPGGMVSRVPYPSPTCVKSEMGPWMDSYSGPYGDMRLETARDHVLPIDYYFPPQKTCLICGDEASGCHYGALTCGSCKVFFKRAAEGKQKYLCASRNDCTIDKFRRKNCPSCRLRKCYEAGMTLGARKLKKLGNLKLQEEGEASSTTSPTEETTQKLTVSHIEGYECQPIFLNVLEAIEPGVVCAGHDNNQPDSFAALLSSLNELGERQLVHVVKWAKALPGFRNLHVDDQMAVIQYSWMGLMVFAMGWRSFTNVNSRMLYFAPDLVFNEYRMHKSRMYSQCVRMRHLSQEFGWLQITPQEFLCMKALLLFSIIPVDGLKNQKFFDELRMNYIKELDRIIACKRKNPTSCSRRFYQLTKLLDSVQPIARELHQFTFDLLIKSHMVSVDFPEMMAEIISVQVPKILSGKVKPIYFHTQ
# Summary of the method: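 Agonist activity is measured as luciferase luminescence in human MDA-kb2 cells whose MMTV reporter responds to both AR and GR. Compounds in DMSO incubate 16 h at 37C, 0% CO2, and ONE-Glo is read after 30 min.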
# [19] = molecular target: Androgen receptor (Homo sapiens) (UniProt P10275); assay: qHTS assay to identify small molecule antagonists of the androgen receptor (AR) signaling pathway using the MDA cell line (AID 743042; note: nearly all actives have a fitted effect of over 55% in size)
# Summary of the method: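 MDA-kb2 cells (human breast carcinoma, stably carrying an MMTV-luciferase reporter responsive to AR and GR) were plated at 3,000 cells/well and preincubated 5 hr at 37C, then given compound plus R1881 agonist for 16 h. ONE-Glo luminescence was read.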
smiles,measurement,setting,value
O=Cc1cccc(Br)c1,outcome,[1],inactive
same,outcome,[2],inactive
same,outcome,[3],inactive
same,outcome,[4],inactive
same,outcome,[5],inactive
same,outcome,[6],inactive
same,outcome,[7],inactive
same,outcome,[8],inactive
same,Potency,[9],inactive
same,Potency,[10],inactive
same,outcome,[11],inactive
same,Potency,[12],inactive
same,Potency,[13],inactive
same,Potency,[14],inactive
same,outcome,[15],inactive
same,Potency,[16],inactive
same,Potency,[17],inactive
NC(=O)Cc1cccc2ccccc12,outcome,[1],inactive
same,outcome,[2],inactive
same,outcome,[3],inactive
same,outcome,[4],inactive
same,outcome,[5],inactive
same,outcome,[6],inactive
same,outcome,[7],inactive
same,outcome,[8],inactive
same,Potency,[9],inactive
same,Potency,[10],inactive
same,outcome,[11],inactive
same,Potency,[12],inactive
same,Potency,[13],inactive
same,Potency,[14],inactive
same,outcome,[15],inactive
same,Potency,[16],inactive
same,Potency,[17],inactive
CC(=O)O[C@@]12CO[C@@H]1C[C@H](O)[C@@]1(C)C(=O)[C@H](O)C3=C(C)[C@@H](OC(=O)[C@H](O)[C@@H](NC(=O)OC(C)(C)C)c4ccccc4)C[C@@](O)([C@@H](OC(=O)c4ccccc4)[C@H]21)C3(C)C,outcome,[1],inactive
same,outcome,[2],inactive
same,outcome,[3],inactive
same,outcome,[4],inactive
same,outcome,[5],inactive
same,outcome,[6],inactive
same,outcome,[7],inactive
same,outcome,[8],inactive
same,Potency,[9],inactive
same,Potency,[10],10700 nM (active)
same,outcome,[11],inactive
same,Potency,[12],1.7 nM (active)
same,Potency,[13],1.7 nM (active) and 1.9 nM (active)
same,Potency,[14],2.7 nM (active)
same,outcome,[15],inactive
same,Potency,[18],inactive
same,Potency,[16],inactive
same,outcome,[19],inactive
same,Potency,[17],29.8 nM (active) and 106 nM (active)
CC(=O)c1ccc2ccccc2c1,outcome,[1],inactive
same,outcome,[2],inactive
same,outcome,[3],inactive
same,outcome,[4],inactive
same,outcome,[5],inactive
same,outcome,[6],inactive
same,outcome,[7],inactive
same,outcome,[8],inactive
same,Potency,[9],inactive
same,Potency,[10],inactive
same,outcome,[11],inactive
same,Potency,[12],inactive
same,Potency,[14],inactive
same,outcome,[15],inactive
same,Potency,[16],inactive
same,Potency,[17],inactive
CC1OC1C1CCC2(C)OC2C1 (stereo unspecified),outcome,[1],inactive
same,outcome,[2],inactive
same,outcome,[3],inactive
same,outcome,[4],inactive
same,outcome,[5],inactive
same,outcome,[6],inactive
same,outcome,[7],inactive
same,outcome,[8],inactive
same,Potency,[9],inactive
same,Potency,[10],inactive
same,outcome,[11],inactive
same,Potency,[12],inactive
same,Potency,[13],inactive
same,Potency,[14],inactive
same,outcome,[15],inactive
same,Potency,[16],inactive
Nc1ccncc1N,outcome,[1],inactive
same,outcome,[2],inactive
same,outcome,[3],inactive
same,outcome,[4],inactive
same,outcome,[5],inactive
same,outcome,[6],inactive
same,outcome,[7],inactive
same,outcome,[8],inactive
same,Potency,[9],inactive
same,Potency,[10],inactive
same,outcome,[11],inactive
same,Potency,[12],inactive
same,Potency,[14],inactive
same,outcome,[15],inactive
same,Potency,[16],inactive
same,Potency,[17],inactive
C=CCOCC(O)CO (stereo unspecified),outcome,[1],inactive
same,outcome,[2],inactive
same,outcome,[3],inactive
same,outcome,[4],inactive
same,outcome,[5],inactive
same,outcome,[6],inactive
same,outcome,[7],inactive
same,outcome,[8],inactive
same,Potency,[10],inactive
same,outcome,[11],inactive
same,Potency,[12],inactive
same,Potency,[13],inactive
same,Potency,[14],inactive
same,outcome,[15],inactive
same,Potency,[16],inactive
same,Potency,[17],inactive
CC(N)C12CC3CC(CC(C3)C1)C2 (stereo unspecified),outcome,[1],inactive
same,outcome,[2],inactive
same,outcome,[3],inactive
same,outcome,[4],inactive
same,outcome,[5],inactive
same,outcome,[6],inactive
same,outcome,[7],inactive
same,outcome,[8],inactive
same,Potency,[9],inactive
same,outcome,[11],inactive
same,Potency,[12],inactive
same,Potency,[14],inactive
same,outcome,[15],inactive
same,Potency,[16],inactive
CCOC(=O)OC(C)OC1=C(C(=O)Nc2ccccn2)N(C)S(=O)(=O)c2ccccc21 (stereo unspecified),outcome,[1],inactive
same,outcome,[2],inactive
same,outcome,[3],inactive
same,outcome,[4],inactive
same,outcome,[5],inactive
same,outcome,[6],inactive
same,outcome,[7],inactive
same,outcome,[8],inactive
same,Potency,[9],5350 nM (active)
same,outcome,[11],inactive
same,Potency,[14],944 nM (active)
same,outcome,[15],inactive
same,Potency,[16],inactive
same,Potency,[17],inactive
CC(C)C[C@@H](N)C(=O)O,outcome,[1],inactive
same,outcome,[2],inactive
same,outcome,[3],inactive
same,outcome,[4],inactive
same,outcome,[5],inactive
same,outcome,[6],inactive
same,outcome,[7],inactive
same,outcome,[8],inactive
same,Potency,[9],inactive
same,outcome,[11],inactive
same,Potency,[12],inactive
same,Potency,[13],inactive
same,Potency,[14],inactive
same,outcome,[15],inactive
same,Potency,[16],inactive
same,Potency,[17],inactive
CC[C@H]1OC(=O)[C@H](C)[C@@H](O[C@H]2C[C@@](C)(OC)[C@@H](O)[C@H](C)O2)[C@H](C)[C@@H](O[C@@H]2O[C@H](C)C[C@H](N(C)C)[C@H]2O)[C@](C)(OC)C[C@@H](C)C(=O)[C@H](C)[C@@H](O)[C@]1(C)O,outcome,[1],inactive
same,outcome,[2],inactive
same,outcome,[3],inactive
same,outcome,[4],inactive
same,outcome,[5],inactive
same,outcome,[6],inactive
same,outcome,[7],inactive
same,outcome,[8],inactive
same,Potency,[9],inactive
same,Potency,[10],inactive
same,outcome,[11],inactive
same,Potency,[13],inactive
same,Potency,[14],inactive
same,outcome,[15],inactive
same,Potency,[17],inactive
CC(C)(C#N)Nc1nc(Cl)nc(NC2CC2)n1,outcome,[1],inactive
same,outcome,[2],inactive
same,outcome,[3],inactive
same,outcome,[4],inactive
same,outcome,[5],inactive
same,outcome,[6],inactive
same,outcome,[7],inactive
same,outcome,[8],inactive
same,Potency,[9],inactive
same,outcome,[11],inactive
same,Potency,[12],inactive
same,Potency,[14],inactive
same,outcome,[15],inactive
same,Potency,[16],inactive
same,Potency,[17],inactive
COc1cc(C)nc(-n2nc(C)cc2OC)n1,"fluorescence, % of fluorescein",[1],-0.0757% [at 18.6 µM]
same,"fluorescence, % of fluorescent control",[2],-0.0196% [at 18.6 µM]
same,activity change,[3],-0.0111% [at 18.6 µM]
same,"fluorescence, % of fluorescent control",[4],0.134% [at 18.6 µM]
same,"fluorescence, % of Rose Bengal",[5],-0.183% [at 18.6 µM]
same,"fluorescence, % of fluorescent control",[6],-0.138% [at 18.6 µM]
same,"fluorescence, % of fluorescein control",[7],-0.0352% [at 18.6 µM]
same,"fluorescence, % of fluorescent control",[8],-0.112% [at 18.6 µM]
same,Potency,[9],inactive
same,Potency,[10],inactive
same,outcome,[11],inactive
same,outcome,[15],inactive
same,Potency,[16],inactive
CC(COc1ccccc1)NN (stereo unspecified),outcome,[1],inactive
same,outcome,[2],inactive
same,outcome,[3],inactive
same,outcome,[4],inactive
same,outcome,[5],inactive
same,outcome,[6],inactive
same,outcome,[7],inactive
same,outcome,[8],inactive
same,Potency,[10],inactive
same,outcome,[11],inactive
same,Potency,[12],inactive
same,Potency,[13],inactive
same,Potency,[14],inactive
same,outcome,[15],inactive
same,Potency,[16],inactive
C=COCC1CCC(COC=C)CC1 (stereo unspecified),outcome,[1],inactive
same,outcome,[2],inactive
same,outcome,[3],inactive
same,outcome,[4],inactive
same,outcome,[5],inactive
same,outcome,[6],inactive
same,outcome,[7],inactive
same,outcome,[8],inactive
same,Potency,[9],inactive
same,outcome,[11],inactive
same,Potency,[12],inactive
same,outcome,[15],inactive
same,Potency,[16],inactive
same,Potency,[17],inactive
CCCCOCCOC(=O)CCCCCCCCC(=O)OCCOCCCC,outcome,[1],inactive
same,outcome,[2],inactive
same,outcome,[3],inactive
same,outcome,[4],inactive
same,outcome,[5],inactive
same,outcome,[6],inactive
same,outcome,[7],inactive
same,outcome,[8],inactive
same,outcome,[11],inactive
same,Potency,[12],inactive
same,Potency,[13],inactive
same,Potency,[14],inactive
same,outcome,[15],inactive
